Our source for the Potency and outcome values is PubChem BioAssay (NCATS).

Results filed as inconclusive are left out. Where a call stands in place of a potency, no number is given. The source made the active and inactive calls. The call rests on the fitted dose curve; in most records, active means well fitted inhibition curve with a large enough effect; inconclusive means small, poorly fitted or top-dose-only effect; inactive means flat fitted curve, though single readings scatter. Where a SMILES comes first, the peptide text is derived from it. Bridges are numbered along the chain shown (N, C = ends). [ ]: non-standard residue; d: D form. NMeY = CN[CH](Cc1ccc(O)cc1)C(=O)O
Potency means the concentration at half of the fitted maximal effect.

This test has as its system HACAT. The test can be described thus: qHTS assay to identify novel small-molecules to repurpose for Merkel cell carcinoma treatment (AID 1296009). Further: nearly all actives have a fitted effect of over 60% in size. The conditions noted are these: MCC and control cell lines, CellTiter-Glo viability, 72 h; series mostly up to 44.8 µM. From the text:
MCC is a rare and aggressive neuroendocrine skin cancer with limited treatment options. Approximately 80% of MCCs have the Merkel cell polyomavirus (MCPyV) DNA integrated into the host genome (virus-positive: VP-MCC) and viral oncogenes drive oncogenesis. The remaining MCCs are virus-negative (VN-MCC) and are caused by UV mutagenesis. To identify novel treatments for VP-MCC and/or VN-MCC we screened three VP-MCC cell lines (WAGA, MKL-1, MKL-2), three VN-MCC cell lines (MCC-13, MCC-26, UISO), and four immortalized, non-transformed control cell lines (HaCaT, HEK293T, CRL7250, NIH-3T3) against ~2,400 compounds in the NCGC Pharmaceutical Collection (NPC) and ~1,900 compounds in the Mechanism Interrogation PlatE (MiPE). Using cell viability as a readout (CellTiter-Glo assay) we found both overlapping and distinct drugs that can be repurposed for the treatment of VP-MCC and VN-MCC.
A high-throughput screen was conducted in 1536-well white flat bottom plates (Corning) on a Kalypsys robotic system. Cell lines WAGA, MKL-1, MKL-2, MCC-13, MCC-26, UISO, HaCaT, HEK293T, CRL7250, and NIH-3T3 were screened against 2 small molecule annotated drug libraries NPC and MIPE in dose response (8 and 11 pt. respectively) measuring cell viability after 72 hours of incubation. […] A 1,536 pintool (Kalypsys) was used to transfer 23 nL of compound in DMSO to the 1,536-well assay plates. After 72 hr incubation at 37 degree celsius, 2.5 uL of CellTiter-Glo (Promega) was dispensed into each well using a BiorapTR. Plates were incubated at room temperature for 10 min, transferred to a ViewLux (PerkinElmer) and the luminescence was recorded using an exposure time of 2 seconds. Relative luminescence units (RLUs) were normalized to in-plate controls (no cells as a positive (cytotoxicity) control, DMSO as negative control) and the normalized data was processed using NCATS in-house software.
In general terms: qHTS replaces the single test concentration by a dilution series.
For `COC(=O)C1=CO[C@@H](O[C@@H]2O[C@H](CO)[C@@H](O)[C@H](O)[C@H]2O)[C@H]2[C@@H]1C=C[C@@]21C=C([C@H](C)O)C(=O)O1`, the Potency entry was “inactive”.
On to `CS(=O)(=O)NCC1CCC(Nc2nc3c(s2)CCSc2ccccc2-3)CC1` (stereo not given), for which the Potency result is “inactive”.
Turning to `CNC(=O)c1ccccc1Nc1nc(Nc2ccc3c(c2OC)CCCC(N2CCN(CCO)CC2)C3)ncc1Cl` (stereo not given), the Potency was 5.8 µM (active).
The same measure, in the same setting: the result for `CCC(C)/C=C(C)/C=C/c1cc2c(cn1)C(=O)C(C)(OC(C)=O)C(O)=C2Cl` (stereo not given) reads “inactive”.
For the compound `CC1(C)CC[C@]2(C(=O)O[C@@H]3O[C@H](CO)[C@@H](O)[C@H](O)[C@H]3O)CC[C@]3(C)C(=CCC4[C@@]5(C)CC[C@H](O[C@@H]6O[C@H](C(=O)O)[C@@H](O)[C@H](O)[C@H]6O)C(C)(C)C5CC[C@]43C)C2C1` (stereo not given in full), the outcome is “inactive [at 9.27 µM]”.
For the compound `Cc1cc(C)c(CNC(=O)c2cc(-c3ccc(CN4CCOCC4)cc3)cc3c2cnn3C2CCCC2)c(=O)[nH]1`, the Potency result is “inactive”.
In the case of `C=CC(C)(C)c1[nH]c2cc3c(cc2c1CC1NC(=O)C2CCCN2C1=O)C=CC(C)(C)O3` (stereo not given), the Potency entry was “inactive”.
As to `C=C1CCC[C@]2(C)CC[C@@H](C(=C)C(=O)O)[C@H](O)[C@@H]12`, the Potency entry was “inactive”.
`Cc1cc(NC(=O)Nc2ccc(F)c(F)c2)n(-c2ccccc2)n1`: the Potency result was “inactive”.
Regarding `CC(C)c1cccc2c(-c3ccccc3)cc(-c3ccc(-c4ccc(C(=O)O)cc4)[nH]3)nc12`, the Potency result is “inactive”.
As for `O=C(Nc1c(-c2cccs2)nc2ccccn12)c1ccc(Cl)cc1`, the Potency result is “inactive”.
With `CC1OC(OC2C(C)OC(OC3C(O)C(CO)OC(O[C@H]4CC[C@@]5(C)C(CC[C@]6(C)C5CC=C5C7[C@@H](C)[C@H](C)CC[C@]7(C(=O)O)CC[C@]56C(=O)O)C4(C)C)C3O)C(O)C2O)C(O)C(O)C1O` (stereo not given in full), the outcome was “inactive [at 9.27 µM]”.
As to `C[C@@H]1CC[C@]2(C(=O)O[C@@H]3O[C@H](CO)[C@@H](O)[C@H](O)[C@H]3O)CC[C@]3(C)C(=CCC4[C@@]5(C)C[C@@H](O)[C@H](O)[C@](C)(C(=O)O)C5CC[C@]43C)[C@@H]2[C@]1(C)O` (stereo not given in full), the Potency entry was “inactive”.
On to `COc1cc(OC)c(/C=C/S(=O)(=O)Cc2ccc(OC)c(NCC(=O)O)c2)c(OC)c1`, for which the Potency entry is “inactive”.
Still for that read-out and setting: the entry for `CC(=O)O[C@@H]1[C@@H](O)[C@H](O[C@H]2CC[C@]34C[C@]35CC[C@]3(C)[C@@H]([C@@]6(C)CC[C@@H](C(C)(C)O)O6)[C@@H](O)C[C@@]3(C)[C@@H]5C[C@H](O[C@@H]3O[C@H](CO)[C@@H](O)[C@H](O)[C@H]3O)[C@H]4C2(C)C)OC[C@H]1O` is “inactive”; for `CC(C)S(=O)(=O)N[C@H]1CCOC[C@@H]1c1ccc(-c2ccc(C#N)s2)cc1` it is “inactive”.
For the compound `COc1ccc([C@@]2(O)c3c(ccc(CC=C(C)C)c3O)NC(=O)[C@@H]2OC)cc1`, the Potency result is “inactive”.
With `C[C@@H]1CCC2C(C)(C)[C@H](O)CC[C@]2(C)[C@@]12Cc1c(O)cc3c(c1O2)CN([C@@H](CCC(=O)O)C(=O)O)C3=O` (stereo not given in full), the Potency entry is “inactive”.
On the same count and under the same terms, the result for `C[C@@]12CC[C@@H]3[C@@](CC[C@H]4[C@@]3(C)CCC[C@@]4(C)C(=O)O)(CC1=O)C2` reads “inactive”.
Same read-out and setting: the entry for `C[C@H](CCC(=O)O)[C@H]1CC[C@H]2[C@@H]3C[C@H](O)[C@@H]4C[C@H](O)CC[C@]4(C)[C@H]3CC[C@]12C` is “inactive”.
With `C=C(C(=O)OC)C1C(O)CC2(C)C(O)CCC(=O)C2C1O` (stereo not given), the Potency result was “inactive”.
`CC(=O)O[C@H]1CC[C@@]2(C)C(CC[C@@H](C)[C@]23Cc2c(O)cc4c(c2O3)CN([C@@H](CCC(=O)O)C(=O)O)C4=O)C1(C)C` (stereo not given in full): the Potency entry was “inactive”.
`CC(C)c1cc(C(=O)N2CC[C@H](NC(=O)C3CC3)C2)n[nH]1`: the Potency entry was “inactive”.
Still for that read-out and setting: the entry for `CCCCCCOc1cc2c(cc1N(C)c1ncc(C(=O)O)cn1)C(C)(C)CCC2(C)C` is “inactive”; for `COc1c2cc(c(O)c1OC)-c1cc(ccc1O)CCC(O)CCCC2` (stereo not given) it is “inactive”.
Consider `C=C(C(=O)O)C1CCC2(C)CCCC(C)(O)C2C1` (stereo not given), for which the Potency result was “inactive”.
On to `CC(C)=CCC/C(C)=C/CO[C@@H]1O[C@H](CO)[C@@H](O)[C@H](O)[C@H]1O`, for which the Potency result is “inactive”.
As for `CO/N=C(/C(=O)N[C@@H]1C(=O)N2C(C(=O)O)=C(Cn3ccc(=N)n3CCO)CS[C@H]12)c1csc(N)n1`, the Potency result is “inactive”.
Turning to `Cc1noc(=O)c2ccc(NC(=O)C(O)(CC(C)(C)c3cccc4c3OCC4)C(F)(F)F)cc12` (stereo not given), the Potency entry is “inactive”.
For `CN1CCN(C(=O)c2ccc3cc(CCNc4ncnc5ccc(C#N)cc45)ccc3c2)CC1`, the Potency result was “inactive”.
Regarding `O=C(/C=C/c1ccccc1)OC[C@]12O[C@H]1[C@@H](O)[C@@H]1C=CO[C@@H](O[C@@H]3O[C@H](CO)[C@@H](O)[C@H](O)[C@H]3O)[C@@H]12`, the Potency result was “inactive”.
As to `CC1(C)CC[C@]2(C(=O)O[C@@H]3O[C@H](CO)[C@@H](O)[C@H](O)[C@H]3O)CC[C@]3(C)C(=CCC4[C@@]5(C)CC[C@H](O[C@@H]6O[C@H](C(=O)O)[C@@H](O)[C@H](O)[C@H]6O)[C@@](C)(CO)C5CC[C@]43C)C2C1` (stereo not given in full), the outcome is “inactive [at 9.27 µM]”.
For the compound `C=C(C(=O)O)[C@H]1C[C@]2(C)[C@@H](O)CC[C@]23O[C@H]1C[C@@H]3C`, the Potency result was “inactive”.
For `CCC(C)C1NC(=O)C2CCCN2C(=O)C(NC(C)=O)C(C)OC(=O)C(Cc2ccc(OC)cc2)N(C)C(=O)C2CCCN2C(=O)C(C(C)C)NC1=O` (stereo not given) (Ac-TPIVP[NMeY](Me); ester 1-C; configuration not given here), the Potency entry was “inactive”.
`CC[C@]12C=CCN3CC[C@@]4(c5cc([C@@]6(C(=O)OC)C[C@H]7C[C@@H](C(C)(F)F)CN(Cc8c6[nH]c6ccccc86)C7)c(OC)cc5N(C)[C@H]4[C@@](O)(C(=O)OC)[C@@H]1OC(C)=O)[C@@H]32`: the Potency entry was “inactive”.
`O=C(O)[C@H](Cc1ccc(Nc2nccc3ccncc23)cc1)NC1=C(Br)C(=O)C12CCCCC2`: the Potency entry was “inactive”.
In the case of `CC(C)(O)C1CCC(C)(C2CCC3(C)C4CCC5C(C)(C(=O)OC6OC(CO)C(O)C(O)C6O)C(O)CC(O)C56CC46CCC23C)O1` (stereo not given), the Potency entry was “inactive”.
For the compound `N#Cc1cc(F)cc(-c2nc(-c3ccccn3)no2)c1`, the Potency result was “inactive”.
Regarding `O=S(=O)(c1ccccc1)c1cnc2c(N3CCNCC3)cccc2c1`, the Potency result is “inactive”.
In the case of `CN(C)C(=O)NC1CCC(CCN2CCN(c3cccc(Cl)c3Cl)CC2)CC1` (stereo not given), the outcome is “inactive [at 9.27 µM]”.
